The values below come from PubChem BioAssay (NCATS).

Test [1] is described as follows: qHTS to identify inhibitors of the type 1 interferon - major histocompatibility complex class I in skeletal muscle: primary screen against the NCATS LOPAC collection (AID 1347405).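 Further: human myoblasts with HiBiT tag on endogenous HLA-B stimulated by IFN-beta; lytic HiBiT luminescence reporting HLA-B protein level.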 Further: potency means the concentration at half of the fitted maximal effect. The procedure, abridged:
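First, engineered myoblasts carrying HLA-B-HiBiT were seeded in medium lacking dexamethasone with 4 ng/ml IFN-beta. After 1 hr, compounds were pinned in (top 46 uM final, 7 points). After 24 hrs at 37 C, luminescence was measured following 10 min lysis.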
On the technique in general: Quantitative high-throughput screening tests each substance at several concentrations.

The nature of test [2]: qHTS for inhibitors of adenylyl cyclases using a fission yeast platform: a pilot screen against the NCATS LOPAC library (AID 1347410). The procedure, abridged:
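Fission yeast qHTS: CHP2027 cells (AC9-GNAS-PDE4D2, fbp1-GFP), 5x10^6 cells/mL working density, EMM + His/Lys/Ura; LOPAC at up to 57 µM final; 18 h dark, 30C; GFP by laser cytometry. DPI positive control, DMSO vehicle.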

The nature of test [3]: qHTS to identify inhibitors of the type 1 interferon - major histocompatibility complex class I in skeletal muscle: primary screen against the NCATS Mechanism Interrogation Plate v5.0 (MIPE) Libary (AID 1347411). Further: nearly all actives have a fitted effect of over 65% in size. Further: potency means the concentration at half of the fitted maximal effect. The procedure, abridged: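 Seed engineered human myoblasts (HLA-B HiBit) in medium without dexamethasone containing 4 ng/ml IFN-beta; after 1 hr add compound titrations (top 46 uM final). Incubate 24 hrs at 37 C, lyse 10 min with HiBiT reagent, read luminescence.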

The target of test [4] is Protein phosphatase 1D (Homo sapiens) (UniProt O15297). Nature of the test: RapidFire Mass Spectrometry qHTS Assay for Modulators of WT P53-Induced Phosphatase 1 (WIP1) (AID 1347424). Further: series mostly up to about 63 µM. The procedure, abridged: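 RapidFire MS readout of dephosphorylated VEPPL-S-QETFS product, with 1 uM isotope-labelled peptide standard. Reaction: 10 nM WIP1, 2 uM phosphopeptide substrate, 5 min, room temperature, after 1 h compound preincubation; stopped with 0.5% formic acid.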

The target is the same in test [5]. Nature of the test: Rhodamine-PBP qHTS Assay for Modulators of WT P53-Induced Phosphatase 1 (WIP1) (AID 1347425). The procedure, abridged: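 Read-out: Rhodamine-PBP fluorescence (ex 525/em 598 nm) for released Pi, read each minute for 11 min after adding 10 uM VEPPL-pS-QETFS; signal taken as f1 minus pre-substrate f0. Enzyme 5 nM WIP1 with 1 hr room-temperature compound preincubation.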

For test [6], the target named is Single-stranded DNA cytosine deaminase (Homo sapiens) (UniProt Q9GZX7). Nature of the test: Validation qHTS assay for inhibitors of Activation Induced Cytidine Deaminase (AID): AID signal (AID 1347429). Further: potency means the concentration at half of the fitted maximal effect. Put shortly: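 Steps: dispense AID with UDG; pin-transfer compound up to 114 uM final; add DJC20/DJC23 substrate and hold 4 hr at room temperature; add NaOH, hold 30 min; read FRET signal (540/590 nm).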

Test [7] can be described thus: Primary qHTS for inhibitors of La Crosse Virus (LACV) - induced cell death in SH-SY5Y cells (AID 1508616).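 Further: top concentration of the series differs between compounds; higher means more rescue of cells from virus-induced death.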 Put shortly: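 SH-SY5Y, 6000 cells/well; cpd via pin tool in DMSO; LACV 0.01 MOI; 6 d 37C 5% CO2; ATPLite, 5 min RT; luminescence normalized to ±virus DMSO controls.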
In test [8] the target is Calcium and integrin-binding protein 1 (Homo sapiens) (UniProt Q99828). Nature of the test: Validation qHTS for Identification of Calcium Integrin Binding protein 1 (CIB1) Competitor (AID 1508618). Further: potency means the concentration at half of the fitted maximal effect. Put shortly:
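CIB1-GST (1 uM final) in 5 mM HEPES pH 7.4, 125 mM NaCl, 5 mM CaCl2, 0.01% Tween20 was preincubated 15 min at room temperature with compound (up to 114 uM), then FITC-alphaIIb peptide (100 nM) added for 15 min; fluorescence polarization read.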

Test [9] has the same target. Nature of the test: Primary qHTS for Identification of Calcium Integrin Binding Protein 1 (CIB1) Competitor (AID 1508620). Further: potency means the concentration at half of the fitted maximal effect. Put shortly: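 Fluorescence polarization competition: GST-tagged CIB1 (1 uM final) preincubated with compound 15 min at room temperature, then FITC-labelled alphaIIb peptide (100 nM final) added. After 15 min at room temperature, polarization read at Ex 480/Em 540.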

Test [10] in a line: Validation qHTS assay for inhibitors of Activation Induced Cytidine Deaminase (AID): UDG Counterscreen signal (AID 1347427). The procedure, abridged: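 Fluorescence at 560 nm excitation, 665 nm emission reports UDG signal after 250 mM NaOH (2x) addition and 30 min. Enzymes (AID 1 uM, UDG 2 U/mL, at 4/3x) preincubated 10 min with compound, then 4 h with 4x 250 nM DJC20/DJC23 substrate at room temperature.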

Test [11] in a line: qHTS to identify inhibitors of the type 1 interferon - major histocompatibility complex class I in skeletal muscle: primary screen against the NCATS Pharmaceutical Collection (AID 1347407). Further: potency means the concentration at half of the fitted maximal effect. Put shortly: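 Luminescence from HiBiT-tagged endogenous HLA-B*08:01 served as the read-out of IFN-beta-induced MHC class I in CRISPR-engineered C25cl48 myoblasts. Cells received 4 ng/ml IFN-beta plus compound (high final 46 uM, […]) for 24 h.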

The nature of test [12]: Counterscreen qHTS for small molecule stabilizers of the endoplasmic reticulum resident proteome: GLuc-NoTag assay (AID 1508627).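 Further: SH-SY5Y cells given compound then 100 nM thapsigargin to empty ER calcium; series mostly up to about 76 µM.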 The procedure, abridged:
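Counterscreen line: SH-SY5Y-GLuc-NoTag. Seed, 5 h; compound, 19 h; thapsigargin 100 nM, 4 h; 37C/5% CO2. Readout: secreted GLuc luminescence, coelenterazine 0.07x final, no lysis.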

Test [13] deals with Calcium and integrin-binding protein 1 (Homo sapiens) (UniProt Q99828). Nature of the test: Confirmatory qHTS for Identification of Calcium Integrin Binding Protein 1 (CIB1) Competitor (AID 1508617). Further: potency means the concentration at half of the fitted maximal effect; nearly all actives have a fitted effect of over 65% in size. The following applies: CIB1 binding competition assay, biochemical qHTS. Put shortly: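 Fluorescence polarization competition: CIB1-GST (1 uM final) in 5 mM HEPES pH 7.4, 125 mM NaCl, 5 mM CaCl2, 0.01% Tween20 preincubated 15 min RT with compound (up to 114 uM), then FITC-alphaIIb peptide (100 nM) added, 15 min RT.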

Several values for one entry are separate records, joined by “and”; a condition that tells them apart may be missing. Equal values may be shown once. Inconclusive results are not listed. Activity calls are given as the source filed them. The call rests on the fitted dose curve; in most records, active means well fitted curve in the direction sought with a large enough effect; inconclusive means small, poorly fitted or top-dose-only effect, or another doubt; inactive means no such curve, though single readings can be large; an effect the other way counts as inactive or inconclusive.

Single-stranded DNA cytosine deaminase (Homo sapiens), sequence (Q9GZX7 whole entry, looked up): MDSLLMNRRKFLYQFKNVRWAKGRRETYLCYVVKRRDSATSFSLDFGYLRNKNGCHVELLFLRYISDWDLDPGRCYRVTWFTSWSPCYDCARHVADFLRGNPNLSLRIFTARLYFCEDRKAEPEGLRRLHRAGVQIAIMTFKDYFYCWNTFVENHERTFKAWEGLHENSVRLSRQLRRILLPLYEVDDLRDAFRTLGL
Calcium and integrin-binding protein 1 (Homo sapiens), sequence (Q99828 whole entry, looked up): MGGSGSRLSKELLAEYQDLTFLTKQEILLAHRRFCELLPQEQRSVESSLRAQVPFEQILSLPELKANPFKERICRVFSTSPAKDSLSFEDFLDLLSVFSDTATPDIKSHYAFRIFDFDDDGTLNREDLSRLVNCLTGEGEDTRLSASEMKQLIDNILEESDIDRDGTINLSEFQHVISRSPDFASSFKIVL
Protein phosphatase 1D (Homo sapiens), sequence (O15297 whole entry, looked up): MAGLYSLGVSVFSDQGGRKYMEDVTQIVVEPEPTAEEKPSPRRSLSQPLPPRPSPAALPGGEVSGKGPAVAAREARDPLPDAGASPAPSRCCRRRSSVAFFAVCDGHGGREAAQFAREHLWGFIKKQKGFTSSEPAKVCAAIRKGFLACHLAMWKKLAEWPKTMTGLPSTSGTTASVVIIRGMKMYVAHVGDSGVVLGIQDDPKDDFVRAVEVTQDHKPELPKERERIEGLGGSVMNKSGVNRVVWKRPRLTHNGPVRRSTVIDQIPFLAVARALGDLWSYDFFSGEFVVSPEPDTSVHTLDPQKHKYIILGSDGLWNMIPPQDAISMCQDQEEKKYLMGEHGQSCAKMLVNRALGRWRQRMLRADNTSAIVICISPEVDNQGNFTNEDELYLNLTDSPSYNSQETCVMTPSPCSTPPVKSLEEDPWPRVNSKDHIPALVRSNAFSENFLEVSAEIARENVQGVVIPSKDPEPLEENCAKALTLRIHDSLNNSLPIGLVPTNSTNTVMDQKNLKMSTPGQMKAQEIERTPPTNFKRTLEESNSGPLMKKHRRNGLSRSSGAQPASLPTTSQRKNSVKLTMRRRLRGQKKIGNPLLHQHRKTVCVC

For the molecule `NC(CO)C(=O)NNCc1ccc(O)c(O)c1O` (centres undefined), the Potency entry in [1], in test [3], in test [4], in test [6], in [7] and in [8] was “inactive” each time. The Potency result in test [9] is “inactive”. Moreover, the result in test [2] and in test [5] was inactive.
Consider `N[C@@H](Cc1c[nH]c2ccc(O)cc12)C(=O)O`, for which the Potency result in test [1], in test [3], in test [4], in test [10], in test [6] and in test [7] was “inactive” in each case. Further, the Potency result in test [8] and in test [9] was “inactive” each time. The molecule was classed as inactive in [2] and in test [5].
`Nc1nc2c(ncn2COC(CO)CO)c(=O)[nH]1`: the Potency result in test [1], in test [3], in test [4], in test [7], in test [8] and in test [9] was “inactive” throughout. Further, the molecule was called inactive in [2] and in [5].
For `CC[C@@]1(O)C(=O)OCc2c1cc1n(c2=O)Cc2cc3c(CN(C)C)c(O)ccc3nc2-1`, the Potency in test [1] is 3.55 µM (active); in test [11], 10.5 µM (active); in test [8] it was 14.1 µM (active); in [9], 28.2 µM (active) and 24.1 µM (active) and 31.6 µM (active). The molecule was called inactive in test [2] and in test [5]. The Potency entry in [4] is “inactive”.
Regarding `CN1CCC(=C2c3ccccc3CC(=O)c3sccc32)CC1`, the Potency result in test [1], in test [3], in [4], in test [6], in test [7] and in test [8] was “inactive” in each case. Also, the Potency result in [9] and in test [12] was “inactive” each time. Also, the molecule was called inactive in test [2] and in test [5].
Regarding `CC(=O)OCC(CCn1cnc2cnc(N)nc21)COC(C)=O`, the Potency entry in test [1], in test [3], in [4], in [8] and in test [9] was “inactive” each time. Also, the result in [2] and in test [5] was inactive.
Regarding `O=c1c(-c2ccc(O)cc2)coc2cc(O)cc(O)c12`, the figures for the Potency in [1] and in [3] were 17.8 µM (active) and 9.51 µM (active), respectively. The outcome in test [2] and in test [5] was inactive. Besides, the Potency entry in [4], in [6], in [8] and in test [9] was “inactive” each time.
On to `Cc1cc(C(C)(C)C)cc(C)c1CC1=NCCN1`, for which the Potency result in test [1], in [3], in test [4], in test [6], in [7] and in test [8] was “inactive” in each case. Also, in test [9], the Potency entry was “inactive”. The outcome in test [2] and in [5] was inactive.
For the molecule `CN(C)c1nc(N(C)C)nc(N(C)C)n1`, the Potency entry in [1], in test [3], in test [4], in [10], in test [6] and in [7] was “inactive” in each case. Moreover, the Potency entry in [8] and in test [9] was “inactive” in each case. The result in test [2] and in test [5] was inactive.
For `COc1ccccc1N1CCN(CC(O)COc2cccc3ccccc23)CC1` (centres undefined), the Potency entry in [1], in test [3], in test [4], in test [6], in test [7] and in test [8] was “inactive” each time. The Potency entry in test [9] is “inactive”. In addition, the call in [2] and in [5] was inactive.
For `O=C1c2c(O)ccc(O)c2C(=O)c2c(NCCNCCO)ccc(NCCNCCO)c21`, the Potency was 2.24 µM (active) in test [1]; 0.93 µM (active) in test [3]; 10 µM (active) in test [6]; 22.4 µM (active) and 20 µM (active) in test [13]; 20 µM (active) in test [8]; 30.4 µM (active) and 25.1 µM (active) in [9]. The outcome in [2] and in test [5] was inactive. Also, in test [4], the Potency entry is “inactive”.
In the case of `NCCc1cnc[nH]1`, the Potency entry in [1], in [3], in test [4], in test [6], in [8] and in test [9] was “inactive” throughout. Besides, the result in test [2] and in test [5] was inactive.
Regarding `CC1COc2c(N3CCN(C)CC3)c(F)cc3c(=O)c(C(=O)O)cn1c23` (centres undefined), the Potency entry in test [1], in test [3] and in [4] was “inactive” throughout. Also, the molecule was called inactive in [2] and in [5].
